Results on 10 compounds are retold here after PubChem BioAssay (NCATS).

Records with an inconclusive call do not appear. Activity calls are given as the source filed them. Unless noted, the call rests on the fitted dose curve; in most records, active means well fitted cell-killing curve with a large enough effect; inconclusive means small, poorly fitted or top-dose-only effect, or effect the other way; inactive means no such curve, though single readings can be large or run the other way.

Test [1] can be described thus: Quantitative High-Throughput drug screen in 47 multiple myeloma cell lines against the NCATS MIPE library collection: KMS28BM_JCRB cell viability assay (AID 1919874). Further: nearly all actives have a fitted effect of over 35% in size. Further: potency means the concentration at half of the fitted maximal effect. The note with it: CellTiter-Glo ATP, 48 h; series mostly up to 45.8 µM. The gist of the method:
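Plated at 500 cells per well, myeloma lines received MIPE 4.0 compounds by pin tool. Following 48 h culture at 37 °C, CellTiter-Glo luminescence gave viability relative to DMSO and media-only controls.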

Test [2] in a line: qHTS drug screen for cell cycle checkpoint inhibitors in PARPi-resistant BRCA-mutant ovarian cancer cell lines. (AID 1963452; calls by dose curve). The conditions noted are these: PEO1/OlaR viability, CellTiter-Glo luminescence, 96 h, stronger effect = lower value. The method, boiled down:
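PEO1, PEO4 and PEO1/OlaR ovarian cancer cells, 600 per well, exposed 96 h at 37C to a dilution series. Viability read by CellTiter-Glo luminescence, normalized to DMSO and empty wells; activity summarized as Z-AUC.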
Background: In qHTS, concentration-response curves come from the screen itself.

The mark [3] stands for this setting: measured here: PEO1 parental Z-AUC.

As for `N#Cc1cc(NC(=O)Nc2nnc(-c3ccncc3)s2)ccc1-c1cn[nH]c1`, the Potency result in test [1] is “inactive”. In addition, the Z-AUC in test [2] is -0.0161 (inactive); in test [2] (setting [3]) it was 0.0346; in test [2] (measured here: PEO4 Z-AUC), 0.15.

Turning to `Oc1cc2c(cc1O)C1c3ccc(O)c(O)c3OCC1(O)C2` (stereo not given), in test [1], the Potency entry was “inactive”. Further, the Z-AUC in test [2] is 1.52 (inactive); in test [2] (setting [3]) it was 1.33; in test [2] (measured here: PEO4 Z-AUC), 1.39.

In the case of `CC(C)Oc1ccc(C(=O)N[C@H](CNC(=O)CN(C)C)Cc2ccc(-c3cn4cccc([C@H](C)O)c4n3)cc2)cc1Cl`, the Potency in test [1] was 1.66 µM (active). Besides, the Z-AUC is -1.44 (inactive) in test [2], -0.733 in test [2] (setting [3]) and -1.18 in test [2] (measured here: PEO4 Z-AUC).

As for `c1cc(N[C@@H]2CCNC2)nc(-c2cnc3ccc(-c4cn[nH]c4)cn23)c1`, the Potency in test [1] was 23.5 µM (active). The Z-AUC in test [2] was -1.39 (inactive); in test [2] (setting [3]), -0.698; in test [2] (measured here: PEO4 Z-AUC), -0.866.

Turning to `CC(C)(N)c1ccc(-c2nc3ccccc3nc2-c2ccccc2)cc1`, the Potency in test [1] was 26.4 µM (active). Moreover, the results for the Z-AUC in test [2], in test [2] (setting [3]) and in test [2] (measured here: PEO4 Z-AUC) were 0.345 (inactive), 0.18 and 0.291, respectively.

With `Cc1cnc(NC(=O)Nc2cc(Br)c(C)cc2OC[C@@H]2CNCCO2)cn1`, the Potency in test [1] is 14.8 µM (active). Besides, the figures for the Z-AUC in test [2], in test [2] (setting [3]) and in test [2] (measured here: PEO4 Z-AUC) were -0.43 (inactive), -0.193 and -0.00574, respectively.

Take `O=C(O)CCCCCC(=O)NN=C1CCCC1`: in test [1], the Potency entry was “inactive”. For the same compound, the Z-AUC in test [2] was 1.41 (inactive); in test [2] (setting [3]), 1.02; in test [2] (measured here: PEO4 Z-AUC), 1.15.

Take `O=C1c2cccc(O)c2C(=O)c2c(O)cc(CO)cc21`: the Potency result in test [1] is “inactive”. Further, the Z-AUC in test [2] is 0.225 (inactive); in test [2] (setting [3]) it was -0.222; in test [2] (measured here: PEO4 Z-AUC), -0.301.

Regarding `C[C@@H]1C(=O)O[C@H]2CC34[C@H]5C[C@@H](C(C)(C)C)C36[C@H](OC(=O)[C@@H]6O)O[C@@]4(C(=O)O5)[C@]21O` (stereo not given in full), the Potency entry in test [1] is “inactive”. Further, the Z-AUC in test [2] is 0.793 (inactive); in test [2] (setting [3]), 0.5; in test [2] (measured here: PEO4 Z-AUC) it was 0.284.

Regarding `CC(C)c1cnn2c(NCc3ccccc3)cc(NCCCCCCN)nc12`, the Potency in test [1] is 20.9 µM (active). For the same compound, the Z-AUC in test [2] is 1.27 (inactive); in test [2] (setting [3]), 1.33; in test [2] (measured here: PEO4 Z-AUC) it was 1.15.
